# Screening data from PubChem BioAssay.
# M1 antag: human M1 muscarinic receptor antagonists, primary screen, CHO-K1 cells, Fluo-8 calcium fluorescence, 1536-well; Muscarinic acetylcholine receptor M1 (Homo sapiens), P11229; CHO-K1 hM1, ACh EC80 antagonist; inhibition, % at 3 µM; actives 1.3% (n = 360,000); AID 588852, 2011;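 active = percent inhibition above its own plate's cutoff, namely the mean of that plate's compound wells plus 3 SD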;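 note: peak over basal fluorescence ratio during 140 s after agonist addition; 0% = ACh EC80 plus DMSO and 100% = DMSO alone without agonist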
# Target sequence (P11229 whole entry, looked up): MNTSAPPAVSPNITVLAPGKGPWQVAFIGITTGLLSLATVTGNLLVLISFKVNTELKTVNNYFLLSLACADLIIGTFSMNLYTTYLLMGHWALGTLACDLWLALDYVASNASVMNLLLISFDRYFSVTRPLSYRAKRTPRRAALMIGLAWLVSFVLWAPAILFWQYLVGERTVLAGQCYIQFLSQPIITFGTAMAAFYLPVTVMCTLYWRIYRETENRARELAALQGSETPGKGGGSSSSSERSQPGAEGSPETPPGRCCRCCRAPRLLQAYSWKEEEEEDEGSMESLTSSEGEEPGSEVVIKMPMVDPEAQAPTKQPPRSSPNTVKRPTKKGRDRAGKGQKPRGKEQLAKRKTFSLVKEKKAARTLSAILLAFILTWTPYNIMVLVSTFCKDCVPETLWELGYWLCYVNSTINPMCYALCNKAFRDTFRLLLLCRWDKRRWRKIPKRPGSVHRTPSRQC
# CHO-K1 Ca antag: nonselective inhibitor or artifact in parental CHO-K1 cells. AID 602250. inhibition, % at 3 µM. actives 0.6% (n = 360,000). ATP-induced calcium, Fluo-8 fluorescence;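 active = inhibition above a per-plate cutoff, the plate's mean sample inhibition plus 3 SD, cut at about 24% in these data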;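 note: 0% = DMSO plus EC80 ATP and 100% = DMSO alone without ATP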
# M1 PAM: human M1 muscarinic receptor positive allosteric modulators, primary screen, CHO-K1 cells, Fluo-8 calcium fluorescence, 1536-well | actives 0.088% (n = 360,000) | CHO-K1 hM1, ACh EC20; 0% = ACh EC20, 100% = maximal ACh | Muscarinic acetylcholine receptor M1 (Homo sapiens), P11229 | activation, % at 3 µM; in the data active = activation above about 19%, passing the limit was not always enough
# M1 ag: human M1 muscarinic receptor agonists, primary screen, Fluo-8 calcium fluorescence, CHO-K1 cells, HTS; Muscarinic acetylcholine receptor M1 (Homo sapiens), P11229; CHO-K1 hM1, agonist mode; 0% DMSO, 100% acetylcholine EC100; activation, % at 3 µM; actives 0.33% (n = 360,000); AID 588814, 2011;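 active = activation above the run's mean compound activation plus 3 SD, cut at about 16% in these data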;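 note: peak over basal fluorescence ratio within a 140 s kinetic read after compound addition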
# CHO-K1 Ca ag: counter-screen for M1 agonists: effect in parental CHO-K1 cells | Fluo-8 calcium fluorescence; scaled to maximal ATP response, vehicle zero | activation, % at 3 µM | actives 0.48% (n = 360,000) | AID 602248, 2012; in the data active = activation above about 15%;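 note: untransfected CHO-K1 host cells lacking M1 receptor as counterscreen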
# M1 PAM parental: nonselective calcium activators in parental CHO-K1 cells, primary screen, counter-screen for M1 PAM project, cell-based, Fluo-8 calcium fluorescence, full deck, 1536-well. AID 602247, 2012. activation, % at 3 µM. actives 0.02% (n = 360,000). ATP EC20; 0% at ATP EC20, 100% at ATP max;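 active = activation above the run cutoff, the mean activation of all test compounds plus 3 SD, cut at about 40% in these data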;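 note: peak over basal fluorescence ratio in a 140 s read after ATP addition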
# An asterisk follows results filed as active. In the library only some 2.3% were active in any assay of this set; here they are far more common.
SMILES,M1 antag,CHO-K1 Ca antag,M1 PAM,M1 ag,CHO-K1 Ca ag,M1 PAM parental
COc1cc2ccccc2cc1C(=O)N/N=C/c1cccs1,-15,-4,12,-1,1,-7
CN(Cc1ccccc1)C(=O)CN1CCN(C(c2ccccc2)c2ccccc2)CC1,86*,-6,-20,1,1,12
Cc1cccc(NC(=O)C(C)N2C(=O)c3ccccc3S2(=O)=O)n1 (stereo not drawn),28*,28*,-12,-1,0,-26
CC(=O)c1cccc(NS(=O)(=O)c2ccc(NC(=O)N3CCCCC3)cc2)c1,36*,22,-12,-1,6,-10
Cc1ccc(/C=C/c2onc(C)c2S(=O)(=O)N2CCC(C(=O)N3CCCCC3)CC2)cc1,-17,-11,12,-4,0,26
CCOC(=O)c1c2n(c3c(NCc4ccccc4)ncnc13)CCCC2,-8,24*,9,-3,0,-8
O=c1[nH][nH]c(C(F)(F)F)c1/C=N/N1CCOCC1,-6,-6,3,-3,1,9
O=S1(=O)C[C@H](N2CC[C@@H](O)C2)[C@@H](COCc2ccccc2)N1,8,27*,-1,-5,0,-8
CNCCCC1Sc2ccccc2Oc2ccccc21 (stereo not drawn),33*,19,-22,-6,1,-8
CCCN1CCC(NC(=S)Nc2cccc(Cl)c2Cl)CC1,-13,-8,9,26*,0,22
COc1nccnc1NS(=O)(=O)c1ccc(NC(=O)c2ccc(F)cc2)cc1,-23,-5,29*,0,1,22
O=C(C1CCCN(S(=O)(=O)c2cccs2)C1)N1CCN(C2CCCCC2)CC1 (stereo not drawn),17*,-3,-17,-10,0,-4
CC(C)CCNC(=O)c1sc2ccc(S(=O)(=O)N3CCCCC3)cc2c1N,8,0,1,-7,9,22
CNCCOc1ccccc1-c1ccccc1,4,-12,-4,-6,0,11
CN1CCCC(OC(=O)c2ccccc2F)C1 (stereo not drawn),27,-5,-14,-10,1,0
O=Cc1ccc(F)c([B-](F)(F)F)c1,-7,-5,8,-1,0,6
c1ccc(-c2csc3ncnc(NCCN4CCOCC4)c23)cc1,22,13,-6,-4,1,-3
Cc1nn(CC(=O)NCc2ccc(C(=O)O)cc2)c(C)c1[N+](=O)[O-],-3,24*,-8,-1,2,-15
C=CCc1ccccc1OCC(O)CN1CCN(c2ccc(C)cc2)CC1 (stereo not drawn),7,-15,-7,-2,0,0
COc1ccc(C2c3[nH]c4ccccc4c3CCN2C(=O)c2cn3ccccc3n2)c(F)c1 (stereo not drawn),8,27*,-8,-3,0,-16
Cc1ccc(S(=O)(=O)N(CC(=O)Nc2ccccc2C(=O)O)c2ccccc2)cc1,2,14,9,-9,16*,-3
CN(C)[C@@H]1CCC[C@H]1OC(=O)C(c1ccccc1)c1ccccc1,92*,-7,-26,-7,0,3
Cc1ccc(S(=O)(=O)N2CCC(C(=O)N/N=C/c3ccncc3)CC2)cc1,-2,24*,2,-4,-1,-8
C[C@H]1CCCCO[C@@H](CN(C)C(=O)NC2CCCCC2)[C@@H](C)CN([C@@H](C)CO)C(=O)c2cc(NC(=O)Cc3ccccc3)ccc2O1,-4,-9,-3,-9,0,9
CCOC(=O)C1CCCN(C(=O)CCn2nc(-c3ccccc3)ccc2=O)C1 (stereo not drawn),2,24*,-4,11,0,-11
SMILES,M1 antag,CHO-K1 Ca antag,M1 PAM,M1 ag,CHO-K1 Ca ag,M1 PAM parental
CCOC(=O)Cc1csc(NC(=O)c2csc(C)c2)n1,-5,-1,3,0,8,8
Nc1ccc(N2CCN(c3cccc(Cl)c3)CC2)cc1,-6,-5,-1,-11,3,24
Cc1ccc(NS(=O)(=O)c2ccc(C(=O)NCC(c3ccco3)N3CCCCC3)cc2)cc1 (stereo not drawn),11,5,-19,8,18*,13
Cn1c(N)c(C(=O)CSc2nnnn2-c2ccccc2)c(=O)n(C)c1=O,-4,-5,4,-1,0,0
COc1ccc(-n2nc(C(=O)NCC(=O)N3CCN(Cc4ccc5c(c4)OCO5)CC3)c3ccccc3c2=O)cc1OC,41*,-14,-18,1,3,7
C#Cc1ccc(CN2CCC(Oc3ccc(C(=O)NCc4ccccn4)cc3)CC2)cc1,78*,12,-24,-6,2,-2
CCCCCn1c(=O)[nH]c2cc(C(=O)N3CCN(C(=O)OCC)CC3)ccc2c1=O,49*,-8,-32,-12,0,-24
Nc1cccc2c1C(=O)N(C(=O)c1ccc(Cl)c(S(=O)(=O)N3CCCCCC3)c1)C2=O,-24,-3,2,-3,0,10
CC(NC(=O)NCCCC(=O)O)(C(F)(F)F)C(F)(F)F,-1,25*,6,0,0,-5
COC(C(=O)Nc1ccc(S(=O)(=O)Nc2ccc(F)cc2)cc1)c1ccccc1 (stereo not drawn),3,-1,7,18*,10,37
COc1cccc(CN2CCC2(C)C(=O)Nc2ccc(C)c(O)c2)c1F (stereo not drawn),6,5,-3,-1,1,-10
CCN=C1SC(C(=O)NCCc2ccccc2)CC(=O)N1CC (stereo not drawn),26*,3,-14,-1,4,17
Cc1cccc(CN2C(=O)/C(=C\c3ccc(C(=O)NCCN4CCOCC4)cc3)Sc3ccccc32)c1,33*,-1,-11,1,7,17
Cc1n[nH]c(C)c1S(=O)(=O)N1CCCC(C(=O)NC2CCCCC2)C1 (stereo not drawn),-1,0,0,-3,0,4
CCCCOc1ccc(C(=O)OC2CC(C)N(C)CC2C)cc1 (stereo not drawn),44*,-16,-25,-6,0,15
CCOC(=O)N1CCC(N2CCN(S(=O)(=O)c3ccc(Cl)cc3)CC2)CC1,-1,-4,-15,39*,2,22
COc1ccc(NC(=O)C2(C)CCCN(C(C)C)C2)cc1OC (stereo not drawn),-33,-13,34*,2,0,8
COC(=O)c1c(N)sc(C(C)=O)c1C,0,-12,20,16*,0,19
